Among the data in PubChem BioAssay AID488890 (Southern Research Specialized Biocontainment Screening …, 2010) are inhibition values, retold here.

Screen size: about 320,000 compounds; about 1,300 (0.41%) were called active. Not shown: some 3% with an inconclusive outcome. How the calls were made is not given here. Only a sample is shown. Entries with a potency or affinity are not part of this list.

A short description of this test: growth inhibition of non-replicating M. tuberculosis (AID 488890).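 Further: plate controls were DMSO cells for no effect and high antibiotic wells for full effect.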 The settings on record: Mycobacterium tuberculosis non-replicating, at 25 µM, stronger effect = higher value.
For orientation: inhibition means the change of the read-out against control, counted positive when it falls. `O=S(=O)(NCC(c1cccnc1)N1CCN(c2ccccc2)CC1)c1cccs1` (stereo not drawn): the inhibition is 44.5%.

As to `O=C1CC(N2CCN(c3ccccc3)CC2)C(=O)N1c1ccc(Cl)cc1` (stereo not drawn), the inhibition came out at 58.5%.

For `O=C(NCc1ccccn1)Nc1ccc(Br)cc1`, the inhibition is -10.5%.

With `Fc1ccc(-c2ccc(CNCc3ccccn3)o2)cc1`, the inhibition is 74.8%.

In the case of `CC(C)c1ccc(N(C)C(=O)Cc2c(C(=O)O)n(C)c3ccccc23)cc1`, the inhibition was -2.94%.

In the case of `N#CCc1c(C#N)c(N)nc(N2CCN(C=O)CC2)c1C#N`, the inhibition was found to be 2.81%.

On to `Cc1[nH]c(C)c(S(=O)(=O)Nc2ccccc2Cl)c1C(=O)N1CCCC1`, for which the inhibition was -4.19%.

On to `Cc1ccc(N(C)S(=O)(=O)c2cccc(C(=O)NNC(=O)c3ccncc3)c2)cc1`, for which the inhibition was determined as 38.7%.

As for `COc1ccc([C@@H]2CC(=O)c3c(O)cc(O[C@@H]4OC(CO[C@@H]5OC(C)[C@H](O)[C@@H](O)[C@H]5O)[C@@H](O)[C@H](O)[C@H]4O)cc3O2)cc1O` (stereo partly drawn), the inhibition amounted to 2.5%.

For the compound `CSC(=Nc1ccccc1)c1c(O)n(C)c(=O)n(C)c1=O`, the inhibition turned out to be 56.9%.

For the compound `CN=C(SCc1ccccc1)c1c(O)n(C)c(=O)n(C)c1=O`, the inhibition worked out at 11.6%.

Regarding `CCOC(=O)C1C(=O)CC(=O)CC1CC(C)SCC` (stereo not drawn), the inhibition is -2.43%.

For the compound `Cc1ccc(S(=O)(=O)N2CCN(C(=O)CCOc3cc(C)ccc3C)CC2)cc1`, the inhibition turned out to be 39.6%.

Regarding `N#C/C(=C\Nc1ccc(F)c(Cl)c1)C(=O)C1CC1`, the inhibition was -9.33%.

With `C[C@@H](C(=O)Nc1ccc(SC(F)F)cc1)N1C(=O)C2CCCCC2C1=O` (stereo partly drawn), the inhibition is -9.99%.

On to `CCOC(=O)/C=C1\Nc2ccccc2SC1=O`, for which the inhibition stood at 19.5%.

Consider `Cc1ccc(CNC(=O)C2(C)Oc3ccccc3NC2=O)cc1` (stereo not drawn), for which the inhibition was -3.05%.

With `COC(=O)C1CCN(S(=O)(=O)c2c(C)n(C)c(=O)n(C)c2=O)CC1`, the inhibition was -0.96%.

As for `CCNc1nc2ccccc2[nH]1`, the inhibition is 11.9%.

`O=C(Nc1ccccc1Oc1cccnc1)C1CCCN(Cc2cccc(Cl)c2)C1` (stereo not drawn): the inhibition came out at 16.5%.

In the case of `Cc1ccc(/C=C2\SC(N3CCCCC3)=NC2=O)cc1`, the inhibition stood at 77.7%.

With `CC(C)(C)c1ccc(/C=C2/SC(N3CCCC3)=NC2=O)cc1`, the inhibition was found to be 73.6%.

Turning to `O=C(NC1CC2CCCC(C1)N2Cc1ccccc1)C1CCCCC1` (stereo not drawn), the inhibition is -4.43%.

For `CCCCCCSc1ccc(-c2nc3ccc(C)cn3c2NCc2ccccc2)cc1OC`, the inhibition was determined as 8.88%.

For the compound `O=C(COc1ccccc1)NCC(=O)N/N=C/c1ccccc1`, the inhibition is 12.4%.

Turning to `COc1ccc(-c2csc(C3=C(O)CN(CCCN4CCCC4=O)C3=N)n2)cc1OC`, the inhibition is 2.8%.

Turning to `Cc1ccc2oc(=O)c(/C=C(\O)c3ccccc3)nc2c1`, the inhibition was determined as 4.41%.

Consider `O=c1oc2ccccc2nc1/C=C(\O)c1ccccc1`, for which the inhibition worked out at 77.3%.

Regarding `Cc1ccc(/C(O)=C/c2nc3cc(C)ccc3oc2=O)cc1`, the inhibition was found to be 18.1%.

For `Cc1ccc2oc(=O)c(/C=C(\O)c3cccs3)nc2c1`, the inhibition is -10.4%.

In the case of `Cc1ccc2oc(=O)c(/C=C(\O)c3ccco3)nc2c1`, the inhibition was -4.98%.

Consider `Cc1ccc2oc(=O)c(/C=C(\O)c3sc(C)nc3C)nc2c1`, for which the inhibition came to 2.53%.

With `CC(C(=O)c1ccccc1)[n+]1cccc(C(N)=O)c1` (stereo not drawn), the inhibition is -11.2%.

For the compound `Cc1cc(=O)[nH]c(SCC(=O)Nc2ccc(S(=O)(=O)N3CCOCC3)cc2)n1`, the inhibition is -13.9%.

Take `CN(c1ccc(C(=O)NC2CCCC2)cc1)S(=O)(=O)c1ccccc1`: the inhibition is 9.33%.

`CC(=O)Oc1ccc(OC(C)=O)c(S(=O)(=O)c2ccc(C)c(C)c2)c1`: the inhibition is -1.53%.

As to `CCOC(=O)N1CCN(S(=O)(=O)c2ccc(C)cc2)C1c1ccc(OC)cc1` (stereo not drawn), the inhibition stood at 16.9%.

In the case of `Brc1ccc2c(c1)C(c1ccc(N3CCOCC3)cc1)=NNC(c1cccs1)=N2`, the inhibition was 18.5%.

On to `c1ccc(-n2c(-c3ccco3)nnc2-c2ccco2)cc1`, for which the inhibition is -0.67%.

Consider `COC(=O)[C@@]1(Cc2ccc(OC)cc2)[C@H]2c3cc(C(=O)N(C)C)n(CCc4ccc(OC)c(Br)c4)c3C[C@H]2CN1C(=O)c1ccccc1`, for which the inhibition worked out at 70.8%.

With `CCSc1ncc(/C=N/Nc2ccc(F)cc2)n1C`, the inhibition was 60.8%.

Consider `CCSc1ncc(/C=N/Nc2ccccc2)n1C`, for which the inhibition worked out at 53.4%.

On to `COc1cc(CC(NC(C)=O)C(=O)NC2CCN(c3c4c(nc5ncnn35)CCC4)CC2)cc(OC)c1` (stereo not drawn), for which the inhibition is -7.76%.

`O=C(N/N=C/c1cccc2ccccc12)c1cccnc1`: the inhibition turned out to be 77.8%.

`O=C(N/N=C/c1ccccc1O)c1ccncc1`: the inhibition turned out to be 67.2%.

On to `Cc1ccc(C(=O)N/N=C/c2c(O)ccc3ccccc23)cn1`, for which the inhibition is -8.14%.

Consider `CCOc1ccc2ccccc2c1/C=N\NC(=O)c1ccc([N+](=O)[O-])cc1`, for which the inhibition is 8.86%.

Turning to `O=C(N/N=C/c1ccccc1C(=O)O)c1ccncc1`, the inhibition came out at 47.8%.

As for `Cc1nnsc1C(=O)N/N=C/c1ccccc1`, the inhibition is -14.8%.

As to `CCOc1ccc2ccccc2c1/C=N/NC(=O)c1ccc(C)nc1`, the inhibition turned out to be 6.31%.

`COc1ccc(/C=N/NC(=O)c2snnc2C)c(OC)c1OC`: the inhibition was 4.13%.

Turning to `Cc1ccc(NC(=O)[C@H](C)NC(=O)C2CCN(C(=O)[C@@H](NC(=O)OC(C)(C)C)C(C)C)CC2)cc1`, the inhibition is -5.73%.

Consider `CC(C)[C@H](NC(=O)c1ccco1)C(=O)OCC(=O)NC12CC3CC(CC(C3)C1)C2`, for which the inhibition was determined as 16.5%.

For the compound `O=C(Nc1cccc(-n2cnnn2)c1)c1cnccc1Cl`, the inhibition was -2.47%.

For the compound `O=C(NCc1ccccc1)c1ccc(CN2CCC(Cc3ccccc3)CC2)cc1`, the inhibition came to 63.1%.

For `CCCc1ccc2oc(C(=O)N3CCC(N4CCCC(O)C4)CC3)c(C)c2c1` (stereo not drawn), the inhibition stood at 9.91%.

`O=C(NC1=NCCS1)c1cc(-c2ccccc2)nn1-c1ccccc1`: the inhibition was determined as 12.3%.

On to `O=C(O)c1ccc(N/N=C/c2cccc3cccnc23)cc1`, for which the inhibition is -19.9%.

On to `COc1ccc(C(=O)N/N=C/c2cccnc2)cc1`, for which the inhibition was -12.5%.

On to `O=C(N/N=C/c1ccnc2ccccc12)c1ccccc1O`, for which the inhibition came out at 24.1%.

Take `COc1cccc(/C=N/NC(=O)COc2cccc3cccnc23)c1O`: the inhibition was determined as 22.2%.

`Cc1cccc2cc(/C=N/NC(=O)c3ccccc3O)c(Cl)nc12`: the inhibition is -1.47%.

Turning to `O=C(COc1cccc2cccnc12)N/N=C/c1ccccc1O`, the inhibition came out at 21.3%.

Regarding `CCOc1ccc(C(=O)Nc2cccc3cccnc23)cc1`, the inhibition stood at 39%.

`CCOc1ccccc1C(=O)N/N=C/c1cccc2cccnc12`: the inhibition turned out to be 78.1%.

Consider `O=C(c1ccccc1)N1CCN(C(=S)NCc2ccco2)CC1`, for which the inhibition is -12.8%.

Regarding `Cc1cc(/C=N/O)c(C)n1-c1cccc(Cl)c1`, the inhibition stood at 5.04%.

`Nc1c(C(=O)Nc2ccc3c(c2)OCCO3)nnn1Cc1cccc(Br)c1`: the inhibition worked out at 1.42%.

`CCOc1ccc(N=C2NC(=O)C(CC(=O)Nc3ccc(OC)cc3)S2)cc1` (stereo not drawn): the inhibition is 23%.

Consider `N#Cc1ccc(C23CC4(C2)[C@H](CN(Cc2ccc(-c5ccccc5)cc2)[C@@H]4c2ccccc2)C3c2ccccc2)cc1` (stereo partly drawn), for which the inhibition was determined as 34.9%.

Regarding `CCN(CC)C(=O)CSc1nc(OC)cc(=O)[nH]1`, the inhibition is -3.35%.

As to `COC(=O)C1=C(C(=O)OC)[C@@H]2N(Cc3ccccc3)c3ccccc3[C@@]23C[C@@H](CO)N(C(=O)NC2CCCC2)C3=N1`, the inhibition was 39.9%.

On to `Cc1ccc(S(=O)(=O)N2CCC(=O)N(CCOC(=O)NCc3ccccc3)CC2)cc1`, for which the inhibition was 16.1%.

On to `O=C(O)c1ccc(N2CC3CC(C2)c2cccc(=O)n2C3)c(NC(=S)Nc2ccc(Br)cc2)c1` (stereo not drawn), for which the inhibition is 41.1%.

As to `O=[N+]([O-])c1ccc(Nc2cccc(F)c2)nc1`, the inhibition amounted to 16.5%.

In the case of `CC1=NN(C(=O)c2nn(C)cc2Br)C(O)(C(F)(F)F)C1` (stereo not drawn), the inhibition is 8.53%.

For `CC1=NN(C(=O)CCc2ccccc2O)C(O)(C(F)(F)F)C1` (stereo not drawn), the inhibition was 74.8%.

`COc1ccc(CC(=O)N2N=C(C)CC2(O)C(F)(F)F)cc1` (stereo not drawn): the inhibition came to 72.4%.

In the case of `CC1=NN(C(=O)c2ccc(Cn3nc(C)cc3C)o2)C(O)(C(F)(F)F)C1` (stereo not drawn), the inhibition is 24.9%.

Consider `CC1=NN(C(=O)c2cccnc2)C(O)(C(F)(F)F)C1` (stereo not drawn), for which the inhibition is -26.1%.

For the compound `CC1=NN(C(=O)CCc2ccc3c(c2)OCO3)C(O)(C(F)(F)F)C1` (stereo not drawn), the inhibition was -15.8%.

On to `COc1ccc(OCC(=O)N2N=C(C)CC2(O)C(F)(F)F)cc1` (stereo not drawn), for which the inhibition is 75.8%.

As to `O=C(c1ccco1)N1N=C(c2ccncc2)CC1(O)C(F)(F)F` (stereo not drawn), the inhibition is -9.67%.

As to `COC(=O)c1ccccc1NC(=O)COC(=O)/C=C/c1cccs1`, the inhibition was found to be 18.2%.

In the case of `CC(C)c1ccc(C(O)Cc2nc3ccccc3n2C)cc1` (stereo not drawn), the inhibition worked out at 41.1%.

Take `OCCCc1nc2n(n1)C(c1cccs1)C=C(c1ccccc1)N2` (stereo not drawn): the inhibition was 0.31%.

Regarding `CCOC(=O)c1cc([N+](=O)[O-])sc1N`, the inhibition is 5.99%.

With `CCn1c(C(=O)O)c(CC(=O)NC2CCCCCC2)c2ccccc21`, the inhibition is 24.3%.

For `O=C(CSc1ncccn1)NC1CCCc2ccccc21` (stereo not drawn), the inhibition is -8.14%.

Consider `COc1ccc(CC(=O)N2N=C(C)CC2(O)C(F)(F)F)cc1OC` (stereo not drawn), for which the inhibition was determined as 45.4%.

Take `CC1=NN(C(=O)c2cccc(Cn3nc(C)c([N+](=O)[O-])c3C)c2)C(O)(C(F)(F)F)C1` (stereo not drawn): the inhibition came out at 76.4%.

Take `CC1=NN(C(=O)Cn2nc([N+](=O)[O-])cc2C)C(O)(C(F)(F)F)C1` (stereo not drawn): the inhibition came out at 32.3%.

`CC1=NN(C(=O)c2ccc(Cn3ccc([N+](=O)[O-])n3)cc2)C(O)(C(F)(F)F)C1` (stereo not drawn): the inhibition turned out to be 75.5%.

Turning to `CNC(=S)NNS(=O)(=O)c1ccc(OC)cc1OC`, the inhibition was -11%.

Take `COc1cccc(N2CCN(CC(=O)Nc3nnc(-c4ccccc4)s3)CC2)c1`: the inhibition stood at 29.2%.

With `O=C(CN1CCN(c2ccccc2)CC1)Nc1nccs1`, the inhibition is 5.49%.

With `C=CCn1c(=S)[nH]c2cc(C(=O)Nc3ccc(OC)c(OC)c3)ccc2c1=O`, the inhibition was -8.59%.

`COc1cccc2cc(C(=O)NCCc3c[nH]c4ccccc34)c(=O)oc12`: the inhibition was 61%.

For the compound `O=C(NCCc1ccc(F)cc1)c1cc2ccccc2oc1=O`, the inhibition came out at 47.5%.

Take `COC(=O)C1=CN(Cc2ccc(OC)cc2)C=C(C(=O)OC)C1c1cc(OC)c(OC)c(OC)c1`: the inhibition turned out to be 8.79%.

`CCCCCn1c(=O)c(C(=O)Nc2ccccn2)c(O)c2ccccc21`: the inhibition came out at 68.9%.

For the compound `CCCCn1c(=O)c(C(=O)Nc2ccc(C)cn2)c(O)c2ccccc21`, the inhibition came to 0.62%.

For the compound `CCCCn1c(=O)c(C(=O)Nc2ccccn2)c(O)c2ccccc21`, the inhibition stood at 27.8%.

`CCCCCn1c(=O)c(C(=O)Nc2cc(C)ccn2)c(O)c2ccccc21`: the inhibition is 17.3%.

As for `COc1cccc(NC(=O)c2ccnc(N3CCC(C(=O)NCc4ccccc4OC)CC3)c2)c1`, the inhibition is -4.35%.

Take `CC(C)(C)C(=O)Nc1c2c(nn1-c1ccccc1)CSC2`: the inhibition stood at 35%.

Take `COc1ccc(OCC(=O)NNC(=O)c2cccnc2)cc1`: the inhibition came to 3.8%.

On to `COc1cccc(N2CCN(C(=S)Nc3ccc(F)cc3)CC2)c1`, for which the inhibition is -4.62%.
